5 compounds from PubChem BioAssay can be followed below.

A short description of assay [1]: small molecules captured by biotinylated probe aFSTL3 – biochemical, small-molecule microarray, fluorescence 635/667, stem cell growth factor project, primary screen (AID 1064).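 Note: measures binding of the biotinylated anti-FSTL3 antibody to printed compounds.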 As to conditions: higher = more signal.
The nature of assay [2]: binders from COS7 lysate, DM2A8 probe, primary screen, torsin A project, cell lysate, small-molecule microarray, fluorescence 635/667 (AID 1065). The note with it: higher = more signal, COS7 lysate expressing mutant human TOR1A.
A short description of assay [3]: small molecules captured by biotinylated probe aFGF2 – biochemical, small-molecule microarray, fluorescence 635/667, stem cell growth factor project, primary screen (AID 1067).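 Note: measures binding of biotinylated aFGF2 protein to printed compounds on slides; z-score merges feature fluorescence and signal-to-noise across triplicate slides.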 As to conditions: higher = more signal.
Assay [4] is described as follows: small molecules captured by biotinylated probe aFGF10 – biochemical, small-molecule microarray, fluorescence 635/667, stem cell growth factor project, primary screen (AID 1071).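 Note: score merges 667 nm spot intensity and signal to noise from triplicate slides.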 As to conditions: higher = more signal.
Assay [5] has as its target Neurogenic locus notch homolog protein 2 (Homo sapiens) (UniProt Q04721). Nature of the assay: small molecules binding Notch2 protein – biochemical, small-molecule microarray, 635 nm fluorescence, stem cell growth factors, primary screen (AID 1073). As to conditions: higher = more signal.
Assay [6] concerns the target Pro-neuregulin-1, membrane-bound isoform (Homo sapiens) (UniProt Q02297). The assay is described as follows: small molecules binding neuregulin-1 protein – biochemical, small-molecule microarray, fluorescence 635/667, psychiatric disease protein project, primary screen (AID 1075).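 Note: score combines 667 nm spot fluorescence with signal to noise.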 As to conditions: NRG1 binding, 635 nm fluorescence, higher = more signal.
Assay [7] relates to Neuregulin-1 EGF-like domain. The assay is described as follows: small molecules binding NRG1 EGF domain – biochemical, small-molecule microarray, 635 nm fluorescence, primary screen (AID 1081).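 Note: binding of the protein to compounds printed on small-molecule microarray slides.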 As to conditions: higher = more signal.
Assay [8] is described as follows: FRG1 expression reporter modulators in myotubes – cell-based, C2C12 myotubes, firefly/Renilla luciferase, luminescence, FRG1 inhibition for FSHD, primary screen (AID 1084). As to conditions: FRG1 promoter luciferase, higher = more signal, called active from +8 up or from −8 down.
The nature of assay [9]: small molecules captured by biotinylated probe aFST – biochemical, small-molecule microarray, fluorescence 635/667, stem cell growth factor project, primary screen (AID 1086).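 Note: score merges 667 nm fluorescence with signal-to-noise of each printed compound spot.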 The note with it: higher = more signal.
Assay [10] is described as follows: binders of probe aHhip on microarray, primary screen, stem cell growth factor project, biochemical, small-molecule microarray, fluorescence 635/667 (AID 1087).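 Note: score merges spot fluorescence at 667nm with spot signal to noise ratio.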 The note with it: higher = more signal.
For assay [11], the system named is PRMT1 (protein arginine N-methyltransferase 1). Nature of the assay: small molecules binding arginine methyltransferase PRMT1 – biochemical, small-molecule microarray, 635 nm fluorescence, primary screen (AID 1088).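 Note: binding of Prmt1 protein to compounds spotted on small-molecule microarray slides.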 As to conditions: higher = more signal.
Assay [12] can be described thus: growth effects on S. cerevisiae YJM789 – YJM789 clinical isolate, OD600, 24 h, basal, primary screen (AID 1089).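 Note: growth of clinical yeast isolate S. cerevisiae YJM 789 seeded 1000 cells per well; test concentration not given here.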 The note with it: higher = more signal, called active from +8 up or from −8 down.
Assay [13] is described as follows: S. pombe growth modifiers, basal conditions – strain 972, OD600, 24 h, no modulator, primary screen (AID 1090).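 Note: basal condition with compound alone and no growth modifier present; test concentration not given here.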 As to conditions: S. pombe 972 growth, higher = more signal, called active from +8 up or from −8 down.
Assay [14] in a line: budding yeast growth modifiers under rapamycin – strain BY4716, OD600, 96 h, primary screen (AID 1091). Note: test concentration not given here. As to conditions: S. cerevisiae BY4716 + rapamycin, higher = more signal, called active from +8 up or from −8 down.
Assay [15] addresses Torsin-1A-interacting protein 2 (Homo sapiens) (UniProt Q8NFQ8). Nature of the assay: small molecules binding lysate-expressed LULL1 – cell lysate, human LULL1 lysate, 635/667 nm fluorescence, primary screen (AID 1092).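 Note: probe is lysate of COS7 cells overexpressing human LULL1; score merges per-feature 667 nm fluorescence with signal-to-noise.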 The note with it: small-molecule microarray, hLULL1 lysate binding, 635 nm fluorescence; higher = more signal.
Assay [16] is described as follows: optical density change of DRC41 E. coli – strain DRC41, OD650, 24 h, E. coli filamentation project, primary screen (AID 1093).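 Note: MC1000 strain lacking acrAB efflux and sulA so SOS filamentation is blocked; test concentration not given here.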 As to conditions: E. coli DRC41 growth, higher = more signal, called active from +8 up or from −8 down.
Assay [17] can be described thus: probe aLefty2 binding to arrayed compounds – biochemical, biotinylated probe, 635/667 nm fluorescence, primary screen (AID 1094).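 Note: score merges spot fluorescence near 667 nm with spot signal-to-noise ratio.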 As to conditions: small-molecule microarray, higher = more signal.
The test system of assay [18] is Noggin (protein binding on small-molecule microarray). Nature of the assay: small molecules binding Noggin protein – biochemical, 635/667 nm fluorescence, primary screen (AID 1095).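 Note: score merges 667 nm feature fluorescence with signal to noise over triplicate slides.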 As to conditions: 635 nm fluorescence, higher = more signal.
The target of assay [19] is Neurogenic locus notch homolog protein 3 (Homo sapiens) (UniProt Q9UM47). Nature of the assay: small molecules binding NOTCH3 protein – biochemical, 635/667 nm fluorescence, primary screen (AID 1096). The note with it: small-molecule microarray, 635 nm fluorescence, higher = more signal.
Assay [20] is described as follows: probe aEGFR binding to arrayed compounds – biochemical, biotinylated probe, 635/667 nm fluorescence, primary screen (AID 1097).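 Note: probe is a biotinylated anti-EGFR antibody binding compounds printed on slides; score combines fluorescence near 667 nm and signal to noise of each spot.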 As to conditions: small-molecule microarray, higher = more signal.

Molecules are shown by their SMILES. Activity calls are given as the source filed them.

Pro-neuregulin-1, membrane-bound isoform (Homo sapiens), sequence (Q02297 whole entry, looked up, the tested form may be a part, canonical isoform): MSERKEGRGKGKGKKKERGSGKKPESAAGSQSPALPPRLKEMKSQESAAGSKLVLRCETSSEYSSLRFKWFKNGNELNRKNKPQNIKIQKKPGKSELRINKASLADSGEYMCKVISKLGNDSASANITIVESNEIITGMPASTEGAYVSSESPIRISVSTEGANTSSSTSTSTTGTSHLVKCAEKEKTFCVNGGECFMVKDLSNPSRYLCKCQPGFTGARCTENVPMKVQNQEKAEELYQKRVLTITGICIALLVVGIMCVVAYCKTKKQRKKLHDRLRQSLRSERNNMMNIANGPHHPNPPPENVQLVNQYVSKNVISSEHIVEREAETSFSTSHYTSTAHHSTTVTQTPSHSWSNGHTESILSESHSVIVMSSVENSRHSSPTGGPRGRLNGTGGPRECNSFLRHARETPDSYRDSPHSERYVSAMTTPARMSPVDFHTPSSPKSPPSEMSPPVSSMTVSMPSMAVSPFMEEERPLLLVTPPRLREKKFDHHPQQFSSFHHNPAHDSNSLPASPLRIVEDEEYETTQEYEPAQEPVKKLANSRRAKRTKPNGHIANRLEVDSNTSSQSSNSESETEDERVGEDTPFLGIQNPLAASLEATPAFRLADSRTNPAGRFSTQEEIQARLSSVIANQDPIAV
Neurogenic locus notch homolog protein 2 (Homo sapiens), sequence (Q04721 whole entry, looked up, canonical isoform): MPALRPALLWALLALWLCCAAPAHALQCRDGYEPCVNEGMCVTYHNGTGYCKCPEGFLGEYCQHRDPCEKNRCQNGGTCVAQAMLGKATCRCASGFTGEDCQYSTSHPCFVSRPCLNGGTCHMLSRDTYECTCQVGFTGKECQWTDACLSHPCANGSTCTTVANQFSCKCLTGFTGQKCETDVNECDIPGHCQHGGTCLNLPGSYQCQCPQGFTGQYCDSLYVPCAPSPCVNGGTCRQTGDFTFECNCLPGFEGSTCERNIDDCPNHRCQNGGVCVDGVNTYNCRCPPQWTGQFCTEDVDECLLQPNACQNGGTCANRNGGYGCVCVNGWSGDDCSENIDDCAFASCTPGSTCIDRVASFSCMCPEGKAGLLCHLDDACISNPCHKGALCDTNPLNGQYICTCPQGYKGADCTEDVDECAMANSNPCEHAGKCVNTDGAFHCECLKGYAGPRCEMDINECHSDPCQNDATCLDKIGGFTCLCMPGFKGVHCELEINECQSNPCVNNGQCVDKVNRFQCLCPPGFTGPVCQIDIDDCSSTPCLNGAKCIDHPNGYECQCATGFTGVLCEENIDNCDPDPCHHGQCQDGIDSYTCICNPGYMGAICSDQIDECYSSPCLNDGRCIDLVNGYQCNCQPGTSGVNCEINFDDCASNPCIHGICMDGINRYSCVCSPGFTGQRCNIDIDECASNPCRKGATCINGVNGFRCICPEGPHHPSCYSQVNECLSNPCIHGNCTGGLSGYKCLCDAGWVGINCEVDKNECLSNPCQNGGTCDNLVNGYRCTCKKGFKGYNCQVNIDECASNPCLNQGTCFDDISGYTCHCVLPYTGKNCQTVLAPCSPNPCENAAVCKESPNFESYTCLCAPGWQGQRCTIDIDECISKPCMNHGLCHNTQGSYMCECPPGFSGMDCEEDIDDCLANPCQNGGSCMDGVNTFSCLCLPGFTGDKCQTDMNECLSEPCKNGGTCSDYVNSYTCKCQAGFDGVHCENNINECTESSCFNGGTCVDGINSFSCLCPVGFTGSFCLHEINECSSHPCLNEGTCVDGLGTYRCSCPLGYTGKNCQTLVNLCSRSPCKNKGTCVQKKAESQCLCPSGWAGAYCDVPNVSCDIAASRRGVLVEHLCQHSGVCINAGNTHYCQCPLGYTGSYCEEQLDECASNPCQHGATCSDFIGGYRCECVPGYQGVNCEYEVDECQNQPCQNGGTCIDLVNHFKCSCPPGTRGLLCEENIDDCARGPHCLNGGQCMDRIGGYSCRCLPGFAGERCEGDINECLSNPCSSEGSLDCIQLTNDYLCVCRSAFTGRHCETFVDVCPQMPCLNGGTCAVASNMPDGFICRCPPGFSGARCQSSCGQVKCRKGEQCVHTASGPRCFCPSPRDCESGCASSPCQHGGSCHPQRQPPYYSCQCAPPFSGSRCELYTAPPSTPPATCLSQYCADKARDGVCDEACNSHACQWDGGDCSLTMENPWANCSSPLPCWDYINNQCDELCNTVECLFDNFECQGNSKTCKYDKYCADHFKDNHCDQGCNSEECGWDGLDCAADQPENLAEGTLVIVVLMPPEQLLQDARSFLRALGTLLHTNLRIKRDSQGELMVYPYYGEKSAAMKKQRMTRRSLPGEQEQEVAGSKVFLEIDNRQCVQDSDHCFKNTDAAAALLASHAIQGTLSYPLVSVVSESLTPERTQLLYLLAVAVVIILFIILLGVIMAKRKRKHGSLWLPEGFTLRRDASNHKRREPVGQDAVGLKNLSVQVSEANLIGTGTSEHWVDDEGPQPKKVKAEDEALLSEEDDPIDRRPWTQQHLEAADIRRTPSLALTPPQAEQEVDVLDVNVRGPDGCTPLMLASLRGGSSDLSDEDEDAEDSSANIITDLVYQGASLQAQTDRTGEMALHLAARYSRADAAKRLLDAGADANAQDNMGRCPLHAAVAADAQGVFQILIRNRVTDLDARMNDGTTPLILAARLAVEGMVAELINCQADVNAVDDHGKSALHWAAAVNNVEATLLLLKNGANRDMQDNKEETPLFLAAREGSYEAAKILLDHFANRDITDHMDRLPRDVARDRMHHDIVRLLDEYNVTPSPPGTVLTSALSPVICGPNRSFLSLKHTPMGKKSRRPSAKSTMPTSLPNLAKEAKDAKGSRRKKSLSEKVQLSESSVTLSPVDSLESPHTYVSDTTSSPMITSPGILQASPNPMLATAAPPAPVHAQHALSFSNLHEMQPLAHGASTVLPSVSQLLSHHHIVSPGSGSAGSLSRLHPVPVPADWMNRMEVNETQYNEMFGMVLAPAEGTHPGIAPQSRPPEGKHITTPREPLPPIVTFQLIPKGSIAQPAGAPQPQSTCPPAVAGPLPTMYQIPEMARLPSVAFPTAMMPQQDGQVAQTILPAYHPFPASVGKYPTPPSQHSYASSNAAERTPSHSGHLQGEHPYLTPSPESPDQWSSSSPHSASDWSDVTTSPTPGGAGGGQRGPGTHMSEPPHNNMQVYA
Torsin-1A-interacting protein 2 (Homo sapiens), sequence (Q8NFQ8 whole entry, looked up): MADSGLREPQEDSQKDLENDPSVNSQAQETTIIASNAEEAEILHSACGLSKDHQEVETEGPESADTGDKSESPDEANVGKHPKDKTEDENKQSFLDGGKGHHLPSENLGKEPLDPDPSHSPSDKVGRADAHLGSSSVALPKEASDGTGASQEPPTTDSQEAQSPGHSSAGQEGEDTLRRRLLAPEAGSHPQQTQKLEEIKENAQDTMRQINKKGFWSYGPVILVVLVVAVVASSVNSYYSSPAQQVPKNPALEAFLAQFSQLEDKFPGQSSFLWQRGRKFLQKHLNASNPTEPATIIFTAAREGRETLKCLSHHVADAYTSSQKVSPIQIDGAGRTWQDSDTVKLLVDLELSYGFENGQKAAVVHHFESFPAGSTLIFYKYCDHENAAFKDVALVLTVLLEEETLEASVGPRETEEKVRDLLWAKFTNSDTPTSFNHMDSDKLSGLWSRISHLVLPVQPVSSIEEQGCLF

Regarding `C=CCOC(=O)[C@@H]1[C@H]2C(=O)O[C@H](c3ccccc3)[C@H](c3ccccc3)N2[C@H](c2ccc(OCCOC(=O)[C@@H]3C[C@@H]4C(=O)N[C@@H](CC(C)C)C(=O)N4[C@@H]3c3ccc(O)cc3)cc2)[C@@]12C(=O)Nc1ccc(I)cc12`, the composite z-score in [1] is -0.479; in assay [2], 0.17; in [3] it was -0.0489; in [4], 0.325; in assay [5], 0.853; in assay [6], 0.616. Besides, the composite z-score in [7] was 1.29; in assay [9], 0.4; in assay [10], 0.383; in assay [11], 1.56; in [15] it was 1.82; in assay [17] it was -0.0321. Besides, the composite z-score was 1.69 in assay [18], 1.08 in assay [19] and 0.105 in assay [20]. Further, the z-score in assay [8] was -0.277 (inactive); in assay [12], -0.677 (inactive); in assay [13], 1.63 (inactive); in assay [14], 18.2 (active); in [16] it was 1.16 (inactive).

Take `CCCCCCc1nc(-c2ccc(OC)nc2)c(C)c2c1[Si](C(C)C)(C(C)C)OC2`: the composite z-score is -0.314 in [1]; -0.0637 in assay [2]; -0.0502 in assay [3]; -0.234 in assay [4]; 0.0716 in [5]; -0.64 in assay [6]. Also, the composite z-score in assay [7] was -0.59; in assay [9] it was 0.0446; in assay [10], -0.0994; in assay [11], 0.319; in assay [15], -0.627; in assay [17] it was 0.054. Also, the values for the composite z-score in assay [18], in [19] and in [20] were 0.293, 0.0448 and -0.131, respectively. For the same compound, the z-score was 0.329 (inactive) in [8]; -0.0796 (inactive) in assay [12]; -0.329 (inactive) in [13]; 0.182 (inactive) in assay [14]; 0.836 (inactive) in [16].

As to `O=C1C2C=CC(C(O)C(c3ccccc3)c3ccccc3)N(Nc3ccccc3F)C2C(=O)N1c1ccccc1` (stereo not given), the composite z-score in assay [1] is -0.117; in assay [2], 0.975; in assay [3] it was 0.11; in assay [4] it was 1.03; in [5] it was 1.63; in [6], 1.76. Besides, the composite z-score in [7] was 1.32; in assay [9], 1.5; in [10], -0.121; in [11], 1.52; in assay [15], 3.58; in assay [17] it was 0.0943. Also, the composite z-score was 0.295 in assay [18], 1.02 in [19] and 0.162 in assay [20]. Besides, the z-score was -0.243 (inactive) in assay [8]; 0.504 (inactive) in assay [12]; 0.973 (inactive) in assay [13]; 1.75 (inactive) in assay [14]; -1.06 (inactive) in assay [16].

With `CCOC(=O)C1=CCC(c2ccncc2)N(S(=O)(=O)c2ccc(C)cc2)C1` (stereo not given), the composite z-score in assay [1] was -0.149; in assay [2] it was -0.128; in [3] it was -0.0459; in [4], 1.03; in assay [5], 1.32; in assay [6], 2.03. Further, the composite z-score in assay [7] was 1.21; in [9], 0.981; in assay [10] it was -0.0735; in assay [11], 1.36; in [15], 3.84; in assay [17], -0.0585. Further, the composite z-score is 0.361 in assay [18], 1.09 in assay [19] and 0.0642 in [20]. Also, the z-score in assay [8] was -1.41 (inactive); in [12], -2.24 (inactive); in [13], -2.69 (inactive); in [14], 8.79 (active); in assay [16], 0.336 (inactive).

For `CC(C)(C)OC(=O)N1[C@@H](C=C(Br)Br)COC1(C)C`, the composite z-score in assay [1] is -0.195; in assay [2], -0.0287; in [3], 0.0014; in assay [4], 0.348; in assay [5], 0.519; in [6], -0.0961. For the same compound, the composite z-score in assay [7] is 0.286; in assay [9], 0.125; in [10], 0.0302; in assay [11] it was 0.656; in assay [15], 0.546; in assay [17], -0.0815. The composite z-score was 0.462 in [18], 0.668 in assay [19] and -0.0954 in assay [20]. The z-score in assay [8] is -1.42 (inactive); in assay [12], -2.93 (inactive); in assay [13] it was -6.61 (inactive); in assay [14], -1.27 (inactive); in [16], 1.74 (inactive).
